Here are results for 39 molecules from PubChem BioAssay (NCI).

SMILES strings stand for the structures. This is part of a sample that, as a whole, favours compounds with a hit. Of some 79,000 tested, about 15% had one in any assay. Activity calls are given as the source filed them. Rule as the data show it: active = growth inhibition above about 70%; inactive = the rest.

One test can be described thus: NCI Yeast Anticancer Drug Screen. Data for the rad52 strain (AID 147).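 Also: 0% = growth of vehicle-treated control cultures.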 The settings on record: S. cerevisiae rad52 mutant growth inhibition; at 1.2 µM; active compounds read high. The essentials:
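Inhibition of yeast growth, referenced to vehicle controls, was the measured output for a strain with defective DNA damage repair.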
As to `CCCc1cc(C(=O)OCC)cc(CCC)c1O`, the growth inhibition is -2% (inactive).
For `CC(C)[N+]([O-])(CCCNc1c2ccccc2nc2cccc([N+](=O)[O-])c12)C(C)C`, the growth inhibition was 48% (inactive).
The same measure, in the same setting: in the case of `COc1cc2c3c(cccc3c1)C(=O)N(CCN(C)C)C2=O` it was -43% (inactive); in that of `NC(=O)NN=C(CS)CS`, -1% (inactive).
In the case of `Cc1ccc(NC(=O)/C(Cl)=C(\Cl)C(=O)O)cc1C`, the growth inhibition was 2% (inactive).
Same read-out and setting: in the case of `CCN(CC)CC[n+]1ccc2c(C)c3[nH]c4ccc(O)cc4c3c(C)c2c1` it was 13% (inactive); in that of `CC(CC(C)(C)[N+](C)(C)C)[N+](C)(C)C` (stereo not drawn), 13% (inactive).
The same measure, in the same setting: for `COc1ccc(OC)c2cc3ccccc3cc12` the value was 11% (inactive); for `Nc1ncncc1C(C1=C(O)COC1=O)C1=C(O)COC1=O`, 2% (inactive).
With `CSC1=NNC(SC)=NN1`, the growth inhibition was -13% (inactive).
Still for that read-out and setting: in the case of `Cc1c(Cl)ccc2c1S(=O)(=O)c1cccc(Cl)c1-2` it was 0% (inactive).
Turning to `[O-][n+]1c2ccc(O)cc2nc2ccc(Cl)cc21`, the growth inhibition was 5% (inactive).
Still for that read-out and setting: in the case of `COc1ccc2ccc3ccccc3c2c1C=O` it was -5% (inactive); in that of `Nc1ccc2c(c1)C(=O)c1cccc(N)c1C2=O`, 6% (inactive).
In the case of `O=C(c1ccc(Cl)cc1Cl)C(Cl)Cl`, the growth inhibition is 4% (inactive).
For `COc1cc(C(=O)/C=C/c2ccccc2O)ccc1O`, the growth inhibition is -11% (inactive).
For the molecule `O=Cc1cccc2ccc3ccccc3c12`, the growth inhibition is -6% (inactive).
On the same count and under the same terms, for `O=C(Nc1ccc(Cl)cc1)OCC#CCCl` the value was 5% (inactive).
The same measure, in the same setting: in the case of `Cn1ccnc1Oc1ccc(Cl)cc1` it was -7% (inactive); in that of `c1ccc2c(c1)C(=NCCCN1CCCCCC1)c1cccn1-2`, -3% (inactive); in that of `C/C(=N\O)C1CC2C=C(C#N)C1N(Cc1ccccc1)C2` (stereo not drawn), -5% (inactive).
The same measure, in the same setting: in the case of `O=[N+]([O-])C(=C(Sc1ccccc1)Sc1ccccc1)C(Cl)=C(Cl)Cl` it was 14% (inactive); in that of `CCCCCCCCCC/C=C\C(=O)O`, -3% (inactive).
For the molecule `COc1ccc(N=C2C(=O)Nc3ccc(Br)cc32)cc1`, the growth inhibition is 14% (inactive).
Same read-out and setting: for `COc1ccccc1C(=O)OCC1CCCN2CCCCC12` (stereo not drawn) the value was 22% (inactive); for `CC(C)(Br)C(=O)/C=C/c1ccc(Cl)c(Cl)c1`, 2% (inactive).
The same measure, in the same setting: for `Nc1ccccc1CC(O)C(=O)O` (stereo not drawn) the value was 0% (inactive).
As to `CC(=O)N/N=C/C(C)(C)C(C)(C)/C=N/NC(C)=O`, the growth inhibition was -1% (inactive).
The same measure, in the same setting: in the case of `CN(C)c1nc2sc3c(c2c(=O)o1)CCCC3` it was 2% (inactive); in that of `CC(C)OC(=O)Oc1ccccc1OC(=O)OC(C)C`, -3% (inactive).
As to `Cc1ccc(N)c(S)c1`, the growth inhibition is -56% (inactive).
Still for that read-out and setting: for `O=C(O)c1ccccc1NC(=S)c1ccccc1` the value was -5% (inactive); for `COC(=O)c1ccc(NCC2=CC(=O)C=CC2=O)cc1O`, 13% (inactive); for `NC(N)=N/N=C\c1c2ccccc2cc2ccccc12`, -73% (inactive).
On the same count and under the same terms, in the case of `COC(=O)CSSCc1ccc([N+](=O)[O-])cc1` it was 3% (inactive); in that of `CCS(=O)(=O)c1ccc(/C=C/C=N/NC(=S)NCC(C)C)cc1`, 5% (inactive).
Still for that read-out and setting: in the case of `N#CC(C(=O)Nc1ccccc1)C1=C(Cl)C(=O)c2ccccc2C1=O` (stereo not drawn) it was 7% (inactive).
`C[C@H](CCC(=O)NN)[C@H]1CC[C@H]2[C@@H]3CC[C@@H]4C[C@H](O)CC[C@]4(C)[C@H]3CC[C@]12C`: the growth inhibition was -2% (inactive).
Same read-out and setting: in the case of `CC[n+]1ccc2c(C)c3[nH]c4ccc(O)cc4c3c(C)c2c1` it was 5% (inactive).

The same test, now with this note: S. cerevisiae rad52 mutant growth inhibition; at 3.7 µM; active compounds read high.
Take `CCCc1cc(C(=O)OCC)cc(CCC)c1O`: the growth inhibition was -8% (inactive).
For the molecule `CC(C)[N+]([O-])(CCCNc1c2ccccc2nc2cccc([N+](=O)[O-])c12)C(C)C`, the growth inhibition is 83% (active).
With `COc1cc2c3c(cccc3c1)C(=O)N(CCN(C)C)C2=O`, the growth inhibition is -14% (inactive).
As for `NC(=O)NN=C(CS)CS`, the growth inhibition is 4% (inactive).
Still for that read-out and setting: in the case of `Cc1ccc(NC(=O)/C(Cl)=C(\Cl)C(=O)O)cc1C` it was 7% (inactive).
Same read-out and setting: in the case of `CCN(CC)CC[n+]1ccc2c(C)c3[nH]c4ccc(O)cc4c3c(C)c2c1` it was 41% (inactive).
Same read-out and setting: in the case of `CC(CC(C)(C)[N+](C)(C)C)[N+](C)(C)C` (stereo not drawn) it was 1% (inactive); in that of `COc1ccc(OC)c2cc3ccccc3cc12`, -9% (inactive); in that of `Nc1ncncc1C(C1=C(O)COC1=O)C1=C(O)COC1=O`, -1% (inactive).
On to `CSC1=NNC(SC)=NN1`, for which the growth inhibition was -5% (inactive).
Still for that read-out and setting: in the case of `Cc1c(Cl)ccc2c1S(=O)(=O)c1cccc(Cl)c1-2` it was 0% (inactive); in that of `[O-][n+]1c2ccc(O)cc2nc2ccc(Cl)cc21`, 19% (inactive).
Same read-out and setting: in the case of `COc1ccc2ccc3ccccc3c2c1C=O` it was -5% (inactive); in that of `Nc1ccc2c(c1)C(=O)c1cccc(N)c1C2=O`, 38% (inactive).
In the case of `O=C(c1ccc(Cl)cc1Cl)C(Cl)Cl`, the growth inhibition is 0% (inactive).
The same measure, in the same setting: for `COc1cc(C(=O)/C=C/c2ccccc2O)ccc1O` the value was 55% (inactive).
With `O=Cc1cccc2ccc3ccccc3c12`, the growth inhibition was 0% (inactive).
On to `O=C(Nc1ccc(Cl)cc1)OCC#CCCl`, for which the growth inhibition is -1% (inactive).
On the same count and under the same terms, in the case of `Cn1ccnc1Oc1ccc(Cl)cc1` it was -11% (inactive); in that of `c1ccc2c(c1)C(=NCCCN1CCCCCC1)c1cccn1-2`, -5% (inactive).
On the same count and under the same terms, in the case of `C/C(=N\O)C1CC2C=C(C#N)C1N(Cc1ccccc1)C2` (stereo not drawn) it was -3% (inactive); in that of `O=[N+]([O-])C(=C(Sc1ccccc1)Sc1ccccc1)C(Cl)=C(Cl)Cl`, 30% (inactive).
Same read-out and setting: in the case of `CCCCCCCCCC/C=C\C(=O)O` it was -1% (inactive).
With `COc1ccc(N=C2C(=O)Nc3ccc(Br)cc32)cc1`, the growth inhibition was 15% (inactive).
On the same count and under the same terms, in the case of `COc1ccccc1C(=O)OCC1CCCN2CCCCC12` (stereo not drawn) it was 8% (inactive).
Same read-out and setting: for `CC(C)(Br)C(=O)/C=C/c1ccc(Cl)c(Cl)c1` the value was 3% (inactive); for `Nc1ccccc1CC(O)C(=O)O` (stereo not drawn), 5% (inactive).
As to `CC(=O)N/N=C/C(C)(C)C(C)(C)/C=N/NC(C)=O`, the growth inhibition is -5% (inactive).
For `CN(C)c1nc2sc3c(c2c(=O)o1)CCCC3`, the growth inhibition is 5% (inactive).
The same measure, in the same setting: for `CC(C)OC(=O)Oc1ccccc1OC(=O)OC(C)C` the value was -3% (inactive); for `Cc1ccc(N)c(S)c1`, -52% (inactive).
As for `O=C(O)c1ccccc1NC(=S)c1ccccc1`, the growth inhibition is -1% (inactive).
On to `COC(=O)c1ccc(NCC2=CC(=O)C=CC2=O)cc1O`, for which the growth inhibition was 34% (inactive).
Same read-out and setting: for `NC(N)=N/N=C\c1c2ccccc2cc2ccccc12` the value was -78% (inactive); for `COC(=O)CSSCc1ccc([N+](=O)[O-])cc1`, 19% (inactive); for `CCS(=O)(=O)c1ccc(/C=C/C=N/NC(=S)NCC(C)C)cc1`, 3% (inactive).
As for `N#CC(C(=O)Nc1ccccc1)C1=C(Cl)C(=O)c2ccccc2C1=O` (stereo not drawn), the growth inhibition was 57% (inactive).
`C[C@H](CCC(=O)NN)[C@H]1CC[C@H]2[C@@H]3CC[C@@H]4C[C@H](O)CC[C@]4(C)[C@H]3CC[C@]12C`: the growth inhibition is 0% (inactive).
For `CC[n+]1ccc2c(C)c3[nH]c4ccc(O)cc4c3c(C)c2c1`, the growth inhibition was 48% (inactive).
